# In PubChem BioAssay (EPA / NIEHS):
# Records with an inconclusive call do not appear. Active and inactive are the calls of the source. The calls were made as follows, unless noted: active = hit-call score of the fitted dose curve at least 0.9, where 1 is the maximum; inactive = score below 0.9.
# Columns and labels:
# [1] = biological target: Nuclear respiratory factor 1 (Homo sapiens) (UniProt Q16656); test: ATG_NRF1_CIS: Attagene CIS-FACTORIAL HepG2 Assay for human Nuclear Respiratory Factor 1 (NRF1) Orphan Gene (AID 2282987); details: HepG2 NRF1 cis-element reporter, Attagene multiplex; actives raise or lower the signal
# Chain of Nuclear respiratory factor 1 (Homo sapiens) (Q16656 whole entry, looked up, the tested form may be a part): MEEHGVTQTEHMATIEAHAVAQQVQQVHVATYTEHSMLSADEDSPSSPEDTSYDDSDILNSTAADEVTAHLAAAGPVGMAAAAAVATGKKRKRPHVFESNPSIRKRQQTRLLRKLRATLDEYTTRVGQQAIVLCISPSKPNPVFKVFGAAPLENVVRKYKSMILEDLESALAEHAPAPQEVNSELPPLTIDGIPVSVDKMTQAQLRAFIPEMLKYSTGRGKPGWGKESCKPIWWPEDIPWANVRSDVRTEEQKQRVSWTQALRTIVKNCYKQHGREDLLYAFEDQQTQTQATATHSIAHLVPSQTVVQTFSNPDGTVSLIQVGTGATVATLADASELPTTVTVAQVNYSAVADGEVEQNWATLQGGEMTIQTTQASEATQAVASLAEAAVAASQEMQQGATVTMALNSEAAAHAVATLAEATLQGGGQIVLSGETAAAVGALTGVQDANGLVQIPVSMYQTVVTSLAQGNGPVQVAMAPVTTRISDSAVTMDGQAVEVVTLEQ
# Outline: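 Cells (HepG2, transient MRTU transfection) are exposed to compound for 24 h, then RNA isolated and reporter mRNA amplified and fluorescently labelled. Fragments are separated by capillary electrophoresis; signal change is fitted bidirectionally relative to DMSO.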
# [2] = ATG_NFI_CIS: Attagene CIS-FACTORIAL HepG2 Assay for human Nuclear Factor I (NFI) (AID 2282989); details: HepG2 cis-regulatory reporter, NFI response element transcription; actives raise or lower the signal
# Outline: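 Reporter transcription driven by endogenous transcription factors in HepG2 cells; 24 h treatment. Quantitation by labelled RT-PCR fragments on capillary electrophoresis, gain- or loss-of-signal relative to DMSO.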
# [3] = biological target: Myc proto-oncogene protein (Homo sapiens) (UniProt P01106); test: ATG_Myc_CIS: Attagene CIS-FACTORIAL HepG2 Assay for human Myelocytomatosis (Myc) Proto-Oncogene Transcription Factor (AID 2282990); details: HepG2, Attagene cis-reporter transcription factor activity; actives raise or lower the signal
# Chain of Myc proto-oncogene protein (Homo sapiens) (P01106 whole entry, looked up, the tested form may be a part): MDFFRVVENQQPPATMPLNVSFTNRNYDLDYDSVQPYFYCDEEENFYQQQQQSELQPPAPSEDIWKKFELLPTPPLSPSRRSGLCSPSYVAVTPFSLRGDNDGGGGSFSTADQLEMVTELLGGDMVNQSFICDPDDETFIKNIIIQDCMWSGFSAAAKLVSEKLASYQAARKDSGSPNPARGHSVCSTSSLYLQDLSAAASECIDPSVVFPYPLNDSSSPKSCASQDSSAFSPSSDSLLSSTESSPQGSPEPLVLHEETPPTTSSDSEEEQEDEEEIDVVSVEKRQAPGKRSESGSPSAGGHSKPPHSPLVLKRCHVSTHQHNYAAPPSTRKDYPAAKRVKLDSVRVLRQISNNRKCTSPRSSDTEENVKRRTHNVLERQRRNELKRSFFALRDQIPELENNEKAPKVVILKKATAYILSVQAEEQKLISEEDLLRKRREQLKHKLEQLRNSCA
# Outline: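 Read-out: fluorescent reporter mRNA fragments resolved by capillary electrophoresis after RT-PCR. Human HepG2 liver cells carried transfected cis-element reporter units and were dosed for 24 h. Gain or loss of signal fitted relative to DMSO baseline.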
# [4] = ATG_NF_kB_CIS: Attagene CIS-FACTORIAL HepG2 Assay for human Nuclear Factor Kappa B (NF-kB) (AID 2282991); details: HepG2 Attagene cis-factorial NF-kB reporter mRNA; actives raise or lower the signal
# Outline: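 Measures mRNA induction of an NF-kB-responsive cis-element reporter in HepG2 cells transfected with multiple reporter units, sampled 24 h post-dosing; quantified by fluorescence after RT-PCR and capillary electrophoresis, fitted for activation or inhibition against DMSO.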
# [5] = ATG_NRF2_ARE_CIS: Attagene CIS-FACTORIAL HepG2 Assay for human Nuclear Factor Erythroid 2 Related Factor 2 (NFR2) response to Antioxidant Response Elements (ARE) (AID 2282992); details: HepG2 Attagene ARE/NRF2 reporter, transcription factor activity; actives raise or lower the signal;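 as to AC50: reporter mRNA level measured by RT-PCR and capillary electrophoresis fluorescence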
# Outline: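 Fluorescence intensity of reporter-specific cDNA fragments, separated by capillary electrophoresis, reflects mRNA induction in transfected HepG2 cells at 24 h. Activity is fitted bidirectionally, DMSO serving as baseline.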
# [6] = ATG_Oct_MLP_CIS: Attagene CIS-FACTORIAL HepG2 Assay for human Octamer-Binding Transcription Factor (Oct) (AID 2282993); details: HepG2 Attagene cis-factorial Oct reporter, mRNA; actives raise or lower the signal
# Outline: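 Transfected HepG2 cells, 24 h treatment. Reporter mRNA quantified by RT-PCR–capillary electrophoresis; bidirectional fitting against DMSO.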
# [7] = biological target: Cellular tumor antigen p53 (Homo sapiens) (UniProt P04637); test: ATG_p53_CIS: Attagene CIS-FACTORIAL HepG2 Assay for human p53 Transcription Factor (AID 2282994); details: HepG2 p53 cis-element reporter, Attagene mRNA; actives raise or lower the signal
# Chain of Cellular tumor antigen p53 (Homo sapiens) (P04637 whole entry, looked up): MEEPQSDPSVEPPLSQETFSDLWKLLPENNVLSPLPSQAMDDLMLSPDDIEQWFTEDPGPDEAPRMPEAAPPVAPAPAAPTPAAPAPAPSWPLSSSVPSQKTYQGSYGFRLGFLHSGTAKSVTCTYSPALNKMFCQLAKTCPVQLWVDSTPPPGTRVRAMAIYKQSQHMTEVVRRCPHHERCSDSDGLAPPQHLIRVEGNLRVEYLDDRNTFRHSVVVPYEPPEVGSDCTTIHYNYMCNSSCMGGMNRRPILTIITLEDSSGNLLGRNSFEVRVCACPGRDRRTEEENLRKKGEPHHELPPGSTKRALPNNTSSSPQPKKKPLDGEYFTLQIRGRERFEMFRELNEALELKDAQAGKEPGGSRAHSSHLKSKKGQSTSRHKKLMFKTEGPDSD
# Outline: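 Transiently transfected HepG2 (multiple cis reporter transcription units); exposure 24 h; reporter RNA via RT-PCR, 6-FAM extension, 2 h HpaI digest at 37 C, CE detection; DMSO baseline.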
# [8] = biological target: Peroxisome proliferator-activated receptor gamma (Homo sapiens) (UniProt P37231); test: ATG_PPARg_TRANS: Attagene TRANS-FACTORIAL HepG2 Assay for human Peroxisome Proliferator-activated Receptor-gamma (PPARg) (AID 2283007; active = hit-call score of the fitted dose curve at least 0.9, where 1 is the maximum)
# Chain of Peroxisome proliferator-activated receptor gamma (Homo sapiens) (P37231 whole entry, looked up, the tested form may be a part): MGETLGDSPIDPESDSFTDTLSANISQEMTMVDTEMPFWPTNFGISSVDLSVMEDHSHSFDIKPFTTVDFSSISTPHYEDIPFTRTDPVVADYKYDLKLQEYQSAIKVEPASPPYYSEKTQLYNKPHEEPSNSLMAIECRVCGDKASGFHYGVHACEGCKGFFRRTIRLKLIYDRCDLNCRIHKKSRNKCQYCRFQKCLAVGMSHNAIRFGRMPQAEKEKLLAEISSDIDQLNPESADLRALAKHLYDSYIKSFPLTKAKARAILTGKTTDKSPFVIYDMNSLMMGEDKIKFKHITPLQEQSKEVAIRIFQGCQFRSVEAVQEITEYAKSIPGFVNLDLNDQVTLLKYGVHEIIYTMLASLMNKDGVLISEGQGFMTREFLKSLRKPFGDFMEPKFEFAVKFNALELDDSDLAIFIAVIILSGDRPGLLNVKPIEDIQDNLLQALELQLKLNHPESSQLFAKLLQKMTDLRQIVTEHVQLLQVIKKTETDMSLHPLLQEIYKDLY
# Outline: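 Gain-of-signal endpoint relative to DMSO, derived from reporter mRNA levels quantified by RT-PCR and capillary electrophoresis. Cells were HepG2 transiently expressing a chimeric NR-Gal4 construct with GAL4-UAS reporters, exposed to chemicals for 24 h.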
# [9] = biological target: human Retinoic Acid Receptor gamma (RARg), RARG (gene 5916) (UniProt P13631); test: ATG_RARg_TRANS: Attagene TRANS-FACTORIAL HepG2 Assay for human Retinoic Acid Receptor gamma (RARg) (AID 2283009; active = hit-call score of the fitted dose curve at least 0.9, where 1 is the maximum)
# Chain of human Retinoic Acid Receptor gamma (RARg), RARG (gene 5916) (P13631 whole entry, looked up, the tested form may be a part): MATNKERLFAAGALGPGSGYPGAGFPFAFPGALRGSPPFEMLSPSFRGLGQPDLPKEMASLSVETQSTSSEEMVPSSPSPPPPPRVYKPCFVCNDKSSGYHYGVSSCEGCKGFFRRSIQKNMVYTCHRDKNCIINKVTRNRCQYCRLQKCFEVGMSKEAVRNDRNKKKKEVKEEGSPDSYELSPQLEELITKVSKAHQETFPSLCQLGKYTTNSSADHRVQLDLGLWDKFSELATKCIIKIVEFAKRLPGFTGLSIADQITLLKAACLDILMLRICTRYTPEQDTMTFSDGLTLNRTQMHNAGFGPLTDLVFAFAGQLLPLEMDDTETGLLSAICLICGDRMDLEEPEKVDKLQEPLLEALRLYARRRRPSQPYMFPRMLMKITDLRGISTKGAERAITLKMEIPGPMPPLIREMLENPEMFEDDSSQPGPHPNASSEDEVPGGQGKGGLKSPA
# Outline: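 TRANS format measured activity of exogenous NR-GAL4 fusion (RARg) in transfected HepG2 liver cells after 24 h dosing. Induced reporter RNA was detected by RT-PCR/capillary electrophoresis fluorescence, analysed in the positive direction against DMSO.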
# [10] = biological target: Retinoic acid receptor alpha (Homo sapiens) (UniProt P10276); test: ATG_RARa_TRANS: Attagene TRANS-FACTORIAL HepG2 Assay for human Retinoic Acid Receptor alpha (RARa) (AID 2283005; active = hit-call score of the fitted dose curve at least 0.9, where 1 is the maximum)
# Chain of Retinoic acid receptor alpha (Homo sapiens) (P10276 whole entry, looked up, the tested form may be a part): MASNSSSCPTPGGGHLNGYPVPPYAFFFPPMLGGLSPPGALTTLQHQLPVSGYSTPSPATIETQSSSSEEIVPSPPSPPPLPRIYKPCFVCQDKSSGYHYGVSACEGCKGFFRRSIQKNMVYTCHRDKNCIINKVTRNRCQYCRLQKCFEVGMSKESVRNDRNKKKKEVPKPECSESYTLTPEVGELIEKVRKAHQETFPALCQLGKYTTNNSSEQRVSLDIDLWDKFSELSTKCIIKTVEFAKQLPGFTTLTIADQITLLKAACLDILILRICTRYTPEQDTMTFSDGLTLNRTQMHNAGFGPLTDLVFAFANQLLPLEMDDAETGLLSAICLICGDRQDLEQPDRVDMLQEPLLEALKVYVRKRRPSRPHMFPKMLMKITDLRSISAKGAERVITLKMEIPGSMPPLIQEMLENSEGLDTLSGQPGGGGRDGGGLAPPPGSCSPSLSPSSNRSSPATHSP
# Outline: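 HepG2 transiently transfected with multiplex GAL4-UAS reporter units including a human RARa–GAL4 chimera; 24 h compound exposure. Reporter mRNA quantified by RT-PCR, 6-FAM labeling and capillary electrophoresis; gain of signal versus DMSO.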
# [11] = biological target: Nuclear receptor subfamily 1 group I member 2 (Homo sapiens) (UniProt O75469); test: ATG_PXR_TRANS: Attagene TRANS-FACTORIAL HepG2 Assay for human Pregnane X Receptor (PXR) (AID 2283008; active = hit-call score of the fitted dose curve at least 0.9, where 1 is the maximum)
# Chain of Nuclear receptor subfamily 1 group I member 2 (Homo sapiens) (O75469 whole entry, looked up, the tested form may be a part): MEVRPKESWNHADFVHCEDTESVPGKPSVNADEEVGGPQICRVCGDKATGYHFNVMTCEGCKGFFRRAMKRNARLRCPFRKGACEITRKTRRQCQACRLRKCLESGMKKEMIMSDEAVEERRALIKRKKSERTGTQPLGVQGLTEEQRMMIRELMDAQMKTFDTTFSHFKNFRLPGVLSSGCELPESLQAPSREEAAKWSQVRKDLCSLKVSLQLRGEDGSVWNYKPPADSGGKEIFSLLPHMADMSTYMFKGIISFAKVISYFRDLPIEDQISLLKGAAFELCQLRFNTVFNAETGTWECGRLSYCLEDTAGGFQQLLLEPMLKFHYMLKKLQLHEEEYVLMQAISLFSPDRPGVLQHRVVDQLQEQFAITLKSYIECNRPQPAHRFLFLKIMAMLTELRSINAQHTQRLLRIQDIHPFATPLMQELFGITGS
# Outline: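 Transient HepG2 transfectants carrying multiplexed reporter transcription units; PXR activity read through a Gal4 chimera. 24 h exposure. RT-PCR/CE fluorescence; upward curve fit referenced to DMSO.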
# [12] = biological target: human Peroxisome Proliferator-activated Receptor delta (PPARd), PPARD (gene 5467) (UniProt Q03181); test: ATG_PPARd_TRANS: Attagene TRANS-FACTORIAL HepG2 Assay for human Peroxisome Proliferator-activated Receptor delta (PPARd) (AID 2283002; active = hit-call score of the fitted dose curve at least 0.9, where 1 is the maximum)
# Chain of human Peroxisome Proliferator-activated Receptor delta (PPARd), PPARD (gene 5467) (Q03181 whole entry, looked up, the tested form may be a part): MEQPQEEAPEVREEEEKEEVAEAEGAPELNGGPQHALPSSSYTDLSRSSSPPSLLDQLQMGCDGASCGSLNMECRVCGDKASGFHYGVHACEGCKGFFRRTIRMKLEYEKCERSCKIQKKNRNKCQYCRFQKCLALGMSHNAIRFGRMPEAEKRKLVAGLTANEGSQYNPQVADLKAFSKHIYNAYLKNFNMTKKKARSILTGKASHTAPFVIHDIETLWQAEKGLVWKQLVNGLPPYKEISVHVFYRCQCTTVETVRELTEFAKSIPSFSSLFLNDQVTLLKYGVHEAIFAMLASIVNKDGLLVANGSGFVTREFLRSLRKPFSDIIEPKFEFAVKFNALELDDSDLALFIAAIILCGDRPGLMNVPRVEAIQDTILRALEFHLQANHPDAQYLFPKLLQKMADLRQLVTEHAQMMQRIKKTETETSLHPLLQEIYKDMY
# Outline: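 Read-out: reporter mRNA induction, quantified by fluorescent RT-PCR products resolved by capillary electrophoresis. Human HepG2 liver cells carried transiently transfected Gal4-UAS reporter constructs with chimeric NR-Gal4 fusions. Cells were dosed for 24 h; DMSO served as baseline.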
# [13] = biological target: human Retinoic Acid Receptor beta (RARb), RARB (gene 5915) (UniProt P10826); test: ATG_RARb_TRANS: Attagene TRANS-FACTORIAL HepG2 Assay for human Retinoic Acid Receptor beta (AID 2283004; active = hit-call score of the fitted dose curve at least 0.9, where 1 is the maximum)
# Chain of human Retinoic Acid Receptor beta (RARb), RARB (gene 5915) (P10826 whole entry, looked up, the tested form may be a part): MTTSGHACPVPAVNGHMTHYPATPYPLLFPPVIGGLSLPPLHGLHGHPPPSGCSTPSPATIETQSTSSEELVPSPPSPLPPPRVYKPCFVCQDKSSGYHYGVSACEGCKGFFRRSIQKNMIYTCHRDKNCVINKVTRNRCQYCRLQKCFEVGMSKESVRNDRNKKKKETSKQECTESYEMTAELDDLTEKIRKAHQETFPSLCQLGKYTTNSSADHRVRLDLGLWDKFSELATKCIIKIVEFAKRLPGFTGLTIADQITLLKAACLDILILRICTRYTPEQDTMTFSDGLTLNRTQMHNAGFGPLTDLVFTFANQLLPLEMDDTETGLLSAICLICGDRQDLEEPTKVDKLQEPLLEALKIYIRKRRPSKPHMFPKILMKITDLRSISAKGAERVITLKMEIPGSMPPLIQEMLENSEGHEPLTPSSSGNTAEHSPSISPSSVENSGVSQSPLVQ
# Outline: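 HepG2, transient MRTU transfection, NR–Gal4 chimera, 24 h treatment; RT-PCR plus CE fluorescence detection of reporter mRNA; gain of signal vs DMSO.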
# [14] = biological target: human Peroxisome Proliferator-activated Receptor alpha (PPARa), PPARA (gene 5465) (UniProt Q07869); test: ATG_PPARa_TRANS: Attagene TRANS-FACTORIAL HepG2 Assay for human Peroxisome Proliferator-activated Receptor alpha (PPARa) (AID 2283001; active = hit-call score of the fitted dose curve at least 0.9, where 1 is the maximum)
# Chain of human Peroxisome Proliferator-activated Receptor alpha (PPARa), PPARA (gene 5465) (Q07869 whole entry, looked up): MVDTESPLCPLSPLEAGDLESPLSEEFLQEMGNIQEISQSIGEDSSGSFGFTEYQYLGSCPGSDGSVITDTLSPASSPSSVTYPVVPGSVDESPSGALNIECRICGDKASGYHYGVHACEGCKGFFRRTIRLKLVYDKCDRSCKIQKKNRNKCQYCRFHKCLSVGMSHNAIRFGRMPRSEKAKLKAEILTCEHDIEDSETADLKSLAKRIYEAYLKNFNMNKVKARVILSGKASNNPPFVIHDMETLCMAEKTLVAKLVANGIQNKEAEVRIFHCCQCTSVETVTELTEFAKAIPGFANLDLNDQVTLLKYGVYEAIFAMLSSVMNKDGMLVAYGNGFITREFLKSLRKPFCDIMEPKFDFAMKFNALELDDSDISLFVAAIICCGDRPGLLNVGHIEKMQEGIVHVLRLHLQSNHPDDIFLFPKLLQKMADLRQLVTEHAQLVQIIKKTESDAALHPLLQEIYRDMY
# Outline: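 HepG2, transient MRTU transfection, 24 h treatment. RT-PCR → FAM labelling → capillary electrophoresis. Fit vs DMSO, positive direction.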
compound,measurement,setting,value
CCCCCCCCCCCC(=O)OCC,outcome,[1],inactive
same,outcome,[2],inactive
same,outcome,[3],inactive
same,outcome,[4],inactive
same,outcome,[5],inactive
same,outcome,[6],inactive
same,outcome,[7],inactive
same,outcome,[8],inactive
same,outcome,[9],inactive
CC1(C)[C@@H]2CC[C@@]1(C)C(=O)C2,outcome,[1],inactive
same,outcome,[2],inactive
same,outcome,[3],inactive
same,outcome,[4],inactive
same,outcome,[5],inactive
same,outcome,[6],inactive
same,outcome,[7],inactive
same,outcome,[10],inactive
same,outcome,[11],inactive
same,outcome,[9],inactive
NNS(=O)(=O)c1ccc(Oc2ccc(S(=O)(=O)NN)cc2)cc1,outcome,[1],inactive
same,outcome,[2],inactive
same,outcome,[3],inactive
same,outcome,[4],inactive
same,outcome,[5],inactive
same,outcome,[6],inactive
same,outcome,[7],inactive
same,outcome,[8],inactive
same,outcome,[11],inactive
CC(C)c1ccc2ncccc2c1,outcome,[1],inactive
same,outcome,[2],inactive
same,outcome,[3],inactive
same,outcome,[4],inactive
same,AC50,[5],64.6 µM (active)
same,outcome,[6],inactive
same,outcome,[12],inactive
same,outcome,[13],inactive
same,outcome,[10],inactive
same,AC50,[11],21.4 µM (active)
same,outcome,[9],inactive
CC(C)(C)N,outcome,[1],inactive
same,outcome,[2],inactive
same,outcome,[3],inactive
same,outcome,[4],inactive
same,outcome,[5],inactive
same,outcome,[6],inactive
same,outcome,[7],inactive
same,outcome,[8],inactive
same,outcome,[11],inactive
CC1=CCC2CC1C2(C)C (stereo not drawn),outcome,[1],inactive
same,outcome,[2],inactive
same,outcome,[3],inactive
same,outcome,[4],inactive
same,outcome,[5],inactive
same,outcome,[6],inactive
same,outcome,[14],inactive
same,outcome,[13],inactive
same,outcome,[10],inactive
same,outcome,[11],inactive
same,outcome,[9],inactive
CC(C)(C)C1CCC(=O)CC1,outcome,[1],inactive
same,outcome,[2],inactive
same,outcome,[3],inactive
same,outcome,[4],inactive
same,outcome,[5],inactive
same,AC50,[6],145 µM (active)
same,outcome,[7],inactive
same,outcome,[12],inactive
same,outcome,[11],inactive
same,outcome,[9],inactive
CC(=O)CC(=O)Nc1ccccc1C,outcome,[1],inactive
same,outcome,[2],inactive
same,outcome,[3],inactive
same,outcome,[4],inactive
same,outcome,[5],inactive
same,outcome,[6],inactive
same,outcome,[7],inactive
same,outcome,[9],inactive
CCCCOC(=O)CCC(C)=O,outcome,[1],inactive
same,outcome,[2],inactive
same,outcome,[3],inactive
same,outcome,[4],inactive
same,outcome,[5],inactive
same,outcome,[6],inactive
same,outcome,[14],inactive
same,outcome,[12],inactive
same,outcome,[11],inactive
CCCC(CC)c1ccccc1 (stereo not drawn),AC50,[1],158 µM (active)
same,AC50,[2],181 µM (active)
same,outcome,[3],inactive
same,outcome,[4],inactive
same,AC50,[5],165 µM (active)
same,outcome,[6],inactive
same,outcome,[7],inactive
same,outcome,[11],inactive
same,outcome,[9],inactive
O=C(O)CCC(=O)O,outcome,[1],inactive
same,outcome,[2],inactive
same,outcome,[3],inactive
same,outcome,[4],inactive
same,outcome,[5],inactive
same,outcome,[6],inactive
same,outcome,[14],inactive
CCCCNC(=S)NCCCC,outcome,[1],inactive
same,outcome,[2],inactive
same,outcome,[3],inactive
same,outcome,[4],inactive
same,outcome,[5],inactive
same,outcome,[6],inactive
same,outcome,[7],inactive
same,outcome,[13],inactive
same,outcome,[8],inactive
same,outcome,[11],inactive
same,outcome,[9],inactive
